Bioassay records from PubChem.
AMA1 RON2 block – inhibitors of Plasmodium falciparum AMA1-RON2 interaction; AlphaScreen AMA1-biotinylated RON2 peptide binding; Potency, µM (highest dose often 58.2 µM), for inactives: at the highest dose activity change, negative = inhibition, hits mostly inhibitors; 0.2% of 360,000 active;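 further: 0% = vehicle wells and -100% = peptide control; nearly all actives have a fitted effect of over 45% in size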
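AMA1 (3D7) with his tag at 25 nM final met compounds first, then biotinylated RON2 peptide at 25 nM; detection used donor plus acceptor beads, 10 µg/mL apiece, read by AlphaScreen after 30 min at room temperature.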
Pf growth 48h – inhibits P. falciparum growth in the first generation, 48 h; Potency, µM (titrated, usually from 28.7 µM), inactives show top-dose activity change, negative = inhibition, actives largely listed as inhibitors; P. falciparum luciferase growth in erythrocytes, 48 h; 5.9% of 310,000 active
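Cell-based growth assay: transgenic P. falciparum expressing firefly luciferase, cultured in red cells within RPMI 1640 containing 0.5% w/v Albumax, 24 mM bicarbonate and gentamycin. A drop in luciferase activity indicates inhibition.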
VACV mCherry inh – vaccinia inhibition (mCherry reporter); Vaccinia virus mCherry reporter infection, fluorescence; Potency, µM (highest dose often 36.5 µM), for inactives: at the top dose activity change, negative = inhibition, most hits filed as inhibitors; 0.63% of 310,000 active; calls by dose curve; tested in A549 cells; further: nearly all actives have a fitted effect of over 35% in size
VACV Venus inh – vaccinia inhibition (Venus reporter); Vaccinia virus Venus reporter expression, fluorescence; Potency, µM (titrated, usually from 36.5 µM), for the others: at the top dose activity change, negative = inhibition, usual class: inhibitors; 0.46% of 330,000 active; calls by dose curve; tested in A549 cells; further: nearly all actives have a fitted effect of over 30% in size
Pf growth 96h – P. falciparum growth inhibition at 96 hours | P. falciparum luciferase reporter growth, 96 h | Potency, µM (doses to about 28.7 µM), without a hit: top-dose activity change, negative = inhibition, actives largely listed as inhibitors | 6.9% of 320,000 active | AID 504834
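Plates of compound plus infected erythrocytes (2% hematocrit, 0.05% parasitemia final) incubate 96 hours, 37 C, 5% CO2. Detection reagent added; reduced luminescence from the parasites' luciferase reporter flags inhibition.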
Active calls of the source: *; i = inactive; ? = inconclusive; nt = not tested or not shown; [ ] = remark or other dose. Most compounds without a hit are left out; they make up all but 8.7% or so of the library. Unless noted, the call rests on the fitted dose curve; in most records, active means well fitted curve in the direction sought with a large enough effect; inconclusive means small, poorly fitted or top-dose-only effect, or another doubt; inactive means no such curve, though single readings can be large; an effect the other way counts as inactive or inconclusive. Unless noted, on the % scale 0 is the no-effect control and ±100 the full control effect; potency means the concentration at half of the fitted maximal effect.

SMILES | AMA1 RON2 block | Pf growth 48h | VACV mCherry inh | VACV Venus inh | Pf growth 96h
COc1cc(OC)cc(-c2nnc(NC(=O)CCS(=O)(=O)c3ccc(F)cc3)o2)c1 | 91.5% | ? | 5.62µM* | 7.94µM* | -3.3%
O=C(NCc1ccco1)c1ccc2c(c1)N(Cc1ccccc1F)C(=O)c1ccccc1S2=O (configuration not stated) | nt | nt | -17.7% | -17.2% | nt
COc1ccccc1-c1n[nH]c(=S)n1-c1ccccc1 | 42.1% | 90.4% | -5.0% | -2.4% | 13.1µM*
CCOC(=O)N1CCC(N2CCN(S(=O)(=O)c3ccc([N+](=O)[O-])cc3)CC2)CC1 | ? | 2.08µM* | nt | nt | ?
COc1ccc(C(=O)C(CCC(CNC(C)(C)C)C(=O)c2ccc(OC)cc2)CNC(C)(C)C)cc1 (configuration not stated) | -0.4% | 7.38µM* | 12.6µM* | 11.2µM* | ?
c1ccc(CN2CCC(Nc3nc(-c4ccccc4)nc4ccccc34)CC2)cc1 | 2.7% | 8.28µM* | -8.6% | -5.6% | nt
O=C(NCCCN1CCOCC1)c1ccc2c(c1)N(Cc1ccc(F)cc1)CCS2 | -3.8% | ? | nt | nt | ?
COC(=O)C1=C(c2cccc(OCc3ccccc3)c2)C[C@@H]2CC[C@H]1N2C(=O)NCc1ccc(C(C)(C)C)cc1 | -8.2% | 3.7µM* | ? | ? | ?
Cc1cc(CN2CCN(CCC#N)CC2)c(O)c(C2(C)CCCCC2)c1 | 0.0% | 9.28µM* | -2.8% | -2.9% | 10.9%
Cc1ccc(N2CC(NC(=O)CCc3ccccc3)CC2=O)cc1 (configuration not stated) | nt | nt | -10.7%[7.34 µM] | -5.6%[7.34 µM] | nt
COc1cccc(C(C(=O)NC2CCCCC2)N(CCN2CCOCC2)C(=O)C2COc3ccccc3O2)c1 (configuration not stated) | -9.8% | -29.9% | 3.7% | -14.5% | 0.1%
COc1cc2nc(NCCc3ccccc3)n3nc(-c4cccnc4)nc3c2cc1OC | nt | nt | -15.4% | -5.5% | nt
Cc1cc(N2CCN(c3ccc(F)cc3)CC2)nc2cc(O)ccc12 | ? | nt | ? | -16.8% | 7.38µM*
COc1ccc(Cl)cc1NC(=O)Cn1cc(S(=O)(=O)Cc2cccc(Cl)c2)c2ccccc21 | nt | nt | -2.1% | -16.7% | nt
CN(C(=O)CSc1nc2ccc([N+](=O)[O-])cc2s1)C1CCS(=O)(=O)C1 (configuration not stated) | 4.0% | ? | i[7.34 µM] | 2.7%[7.34 µM] | 9.28µM*
Cc1cccc(C)c1NC(=O)Cn1cc(S(=O)(=O)Cc2ccc(F)cc2)c2ccccc21 | nt | nt | i | -13.7% | nt
CC(C)c1cc(C(=O)NCc2ccc(F)cc2)no1 | nt | nt | -7.9% | -9.2% | nt
N#C/C(=C\c1ccc(Sc2ccc(Cl)cc2)o1)c1nc2ccccc2[nH]1 | 55.6% | 0.185µM* | ? | -22.9% | -12.1%
COc1ccc(-c2nc3c4ccccc4n(CC(=O)N4CCN(c5ccccc5OC)CC4)c(=O)n3n2)cc1 | nt | nt | 6.0% | 5.6% | nt
COc1cc(NC(=O)CCc2nnc3ccc(N4CCC(C)CC4)nn23)cc(OC)c1 | -6.7% | -16.2% | nt | nt | 1.85µM*
O=[N+]([O-])c1ccc(C=NN2CCCCCC2)cc1 | 25.1µM* | nt | -0.5% | -12.2% | nt
CC1CCN(c2oc(-c3cccs3)nc2S(=O)(=O)c2ccc(Cl)cc2)CC1 | nt | nt | -20.8% | -12.1% | nt
CCCc1nnc(NC(=O)c2ccc(S(=O)(=O)N(C)c3ccccc3OC)cc2)s1 | -11.6% | 10.4µM* | -16.8% | -10.6% | 13.1µM*
O=C(CCC(=O)N1CCSc2ccccc21)Nc1ccc(Cl)cc1 | nt | nt | i | -11.1% | nt
O=C(O)c1cccnc1SC1CC(=O)N(c2ccccc2)C1=O (configuration not stated) | 2.4% | ? | -3.1%[7.34 µM] | -0.6%[7.34 µM] | 1.3%
SMILES | AMA1 RON2 block | Pf growth 48h | VACV mCherry inh | VACV Venus inh | Pf growth 96h
CCOc1ccc(C(=O)Nc2ccc(C(=O)OCc3cc(=O)n4nc(CC)sc4n3)cc2)cc1 | nt | nt | i | -18.7% | nt
CNC(=O)c1cccc(NC(=O)c2cc(-c3ccccc3)nc3c2cnn3C(C)C)c1 | -6.1% | 4.65µM* | nt | nt | ?
CNc1nc(SCc2ccc(C)cc2)nc2c1CCCC2 | 2.5% | 7.38µM* | nt | -23.2% | 13.1µM*
CCc1ccc(C(=O)COC(=O)CNC(=O)c2ccc(N3C(=O)c4ccccc4C3=O)cc2)cc1 | 18.5% | 35.9% | nt | nt | 14.7µM*
COc1cc(NC(=O)CN2C(=O)CCc3cc(Br)ccc32)cc(OC)c1OC | nt | nt | 0.3% | 5.3% | nt
Cc1cc(N=Nc2ccccc2C)ccc1N | 11.2µM* | nt | ? | -23.0% | nt
CN(CCNC(=O)Cn1c(=O)sc2ccccc21)Cc1ccccc1 | -1.4% | nt | -5.6% | -8.9% | 4.65µM*
CCCCOC(=O)c1ccc(NC(=O)c2cc(-c3cccs3)on2)cc1 | nt | nt | i | -13.8% | nt
COC(=O)C1=C(c2ccc(-c3ccccc3)c(F)c2)C[C@@H]2CC[C@H]1N2C(=O)NCCc1ccccc1 | -8.1% | 6.57µM* | ? | ? | ?
Cc1cccc(C(=O)Nc2cc3c(cc2N2CCCCC2)n(C)c(=O)n3C)c1 | nt | nt | -7.7% | -6.2% | nt
CC(=O)Oc1cc2cccc(OC(C)=O)c(=O)c2c(OC(C)=O)c1OC(C)=O | 1.78µM* | ? | -16.1% | 4.6% | 14.7µM*
Cc1cc(Nc2ccc(F)cc2F)nc(-n2nc(C)cc2C)n1 | nt | nt | -11.1%[7.34 µM] | -8.2%[7.34 µM] | nt
OC(c1ccccc1)(c1ccc(Cl)cc1)C1CN2CCC1CC2 (configuration not stated) | -20.6% | ? | -2.5% | ? | 8.28µM*
N/C(=N\NC(=O)c1sccc1OCc1ccc(Cl)cc1Cl)c1ccccn1 | 33.4% | 3.29µM* | ? | ? | ?
O=C(CCS(=O)(=O)c1ccccc1)Nc1nc2cc3c(cc2s1)OCO3 | -4.6% | 0.7% | ? | ? | -22.5%
CC1CCN(S(=O)(=O)c2ccc3[nH]cc(C(=O)NCc4ccc(F)cc4)c(=O)c3c2)CC1 | nt | nt | 1.0% | 6.1% | nt
COc1cccc(-c2ncc3ccccc3c2COC(=O)c2ccc(C(F)(F)F)cc2)c1 | 2.2% | ? | -9.6% | -24.9% | 2.94µM*
COc1cccc(Cc2nc3cccnc3n2C2CCN(Cc3ccc(C)s3)CC2)c1 | nt | nt | -11.9% | -6.4% | nt
CCc1ccc(-n2nc(C)c3c(C)cc(=O)n(CC(=O)Nc4cc(C)ccc4C)c32)cc1 | nt | nt | -8.1% | -1.1% | nt
CCc1ccc(-c2cc(C(=O)N/N=C/c3ccccn3)[nH]n2)cc1 | 67.8% | ? | -16.9% | -14.3% | -17.4%
CN(C)c1ccc(/C=C/c2ccnc3c(Cl)cccc23)cc1 | nt | nt | -5.3% | 26.8% | nt
CCC(=O)c1cc2c(cc1NC(=O)c1ccccc1F)OCCO2 | nt | nt | 8.1% | 4.8% | nt
CCN(CC)S(=O)(=O)c1ccc(/C=C/C(=O)Nc2ccc(F)c(F)c2F)cc1 | 3.6% | 9.28µM* | -20.2% | -13.7% | ?
COC(=O)C1=C(c2ccc3ccccc3c2)C[C@@H]2CC[C@H]1N2C(=O)NCc1ccc(F)cc1 | -7.0% | 8.28µM* | -28.1% | ? | ?
